Screening data from PubChem BioAssay.
Hits are enriched below; roughly 9.8% of the tested compounds scored in any of these assays.
HTT ATP protect: protects HTT-Q103 PC12 cells, measured by ATP | PC12 HTT-Q103 induced, cytoprotection, ATP luminescence, 40 h | Potency, µM (highest dose often 56.4 µM), inactives show cytoprotection (ATP increase), usual class: activators | hit rate 0.14% among 230,000 | AID 1471; also: potency is read from the fitted curve at half-maximal effect; % of control where 0% means no effect; nearly all actives have a fitted effect of over 45% in size
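PC12 cells stably carrying ecdysone-inducible Htt exon 1 (Q103)–GFP were induced with 100 nM tebufenozide (final) alongside library compounds in a dose series. Cytoprotection was scored as retained ATP by ATPlite luminescence.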
ALDH1A1 inh: blocks purified human ALDH1A1 activity; Purified ALDH1A1, NADH fluorescence, propionaldehyde substrate; Potency, µM (series often up to 75.3 µM), inactives show top-dose activity, negative = inhibition, usual class: inhibitors; hit rate 7.3% among 220,000; AID 1030; active = well fitted inhibition curve with a large enough effect, not every such curve was filed as active; inconclusive = small, poorly fitted or top-dose-only effect, or another doubt; inactive = no such curve, though single readings can be large or run the other way;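 also: potency is read from the fitted curve at half-maximal effect; plate controls were no enzyme wells and a reference inhibitor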
KDM4E inh: inhibitors of human JMJD2E histone demethylase. Potency, µM (doses to about 57.1 µM), for inactives: at the top dose activity change, negative = inhibition, most hits filed as inhibitors. JMJD2E catalytic domain, FDH-coupled NADH fluorescence (FDH is formaldehyde dehydrogenase). hit rate 1.6% among 230,000. B2RXH2; active = well fitted inhibition curve with a large enough effect, not every such curve was filed as active; inconclusive = small, poorly fitted or top-dose-only effect, or another doubt; inactive = no such curve, though single readings can be large or run the other way;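 also: potency is read from the fitted curve at half-maximal effect; 0% = wells with enzyme and -100% = buffer wells without enzyme; nearly all actives have a fitted effect of over 50% in size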
HttQ103 aggreg: mutant huntingtin aggregation inhibition | PC12 HttQ103-GFP aggregates, Acumen cytometry, 40 h | Potency, µM (series often up to 46.1 µM), for inactives: at the top dose activity change, negative = inhibition, most hits filed as inhibitors | hit rate 1.1% among 220,000; also: potency is read from the fitted curve at half-maximal effect; % is scaled to controls: 0 for no effect and ±100 for the full control effect; nearly all actives have a fitted effect of over 60% in size
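Inducible Q103 Huntingtin exon 1–GFP PC12 line, 1500 cells/well in phenol red free DMEM with 5% equine and 5% calf serum. Tebufenozide 100 nM induced expression; compounds titrated; aggregates quantified by cytometry.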
CBFb RUNX1 block: inhibitors of human CBF-beta and RUNX1 interaction; Potency, µM (titrated, usually from 59.8 µM), inactives show top-dose activity, negative = inhibition, most hits filed as inhibitors; AlphaScreen CBFb-His/RUNX1-biotin binding, biochemical; 230,000 tested, under 10 active; Q01196+Q13951; also: % of control where 0% means no effect
Target sequence (Q01196 whole entry, looked up): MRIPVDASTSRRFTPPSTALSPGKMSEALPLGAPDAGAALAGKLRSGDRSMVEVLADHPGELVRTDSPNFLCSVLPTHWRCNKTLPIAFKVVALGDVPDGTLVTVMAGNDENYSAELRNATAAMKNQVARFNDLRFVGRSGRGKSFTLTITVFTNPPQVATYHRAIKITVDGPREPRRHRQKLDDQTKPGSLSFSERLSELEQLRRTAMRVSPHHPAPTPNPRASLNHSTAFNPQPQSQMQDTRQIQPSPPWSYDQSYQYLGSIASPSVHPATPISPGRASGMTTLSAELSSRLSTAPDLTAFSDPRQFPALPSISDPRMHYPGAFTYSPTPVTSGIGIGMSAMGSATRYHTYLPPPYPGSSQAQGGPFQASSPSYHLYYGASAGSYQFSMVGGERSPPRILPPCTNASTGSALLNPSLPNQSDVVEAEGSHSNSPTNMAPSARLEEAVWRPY
Target sequence (Q13951 whole entry, looked up): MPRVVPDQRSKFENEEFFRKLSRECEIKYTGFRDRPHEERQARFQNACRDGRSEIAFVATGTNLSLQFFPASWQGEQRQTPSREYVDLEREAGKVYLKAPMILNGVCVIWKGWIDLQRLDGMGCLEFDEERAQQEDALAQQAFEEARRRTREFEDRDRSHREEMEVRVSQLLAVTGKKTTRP
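Proteins preincubated together for 20 min at RT before compound addition; 15 min later, nickel and streptavidin beads were added and left 90 min prior to AlphaScreen measurement.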
HPGD inh: blocks human HPGD enzyme activity; purified HPGD, NADH fluorescence kinetic, PGE2 substrate; Potency, µM, for inactives: at the top dose activity change, negative = inhibition, actives largely listed as inhibitors; hit rate 4.3% among 150,000; AID 894; active = well fitted inhibition curve with a large enough effect, not every such curve was filed as active; inconclusive = small, poorly fitted or top-dose-only effect, or another doubt; inactive = no such curve, though single readings can be large or run the other way; also: potency is read from the fitted curve at half-maximal effect; % is scaled to controls: 0 for no effect and ±100 for the full control effect
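NADH formation kinetics: reaction with 30 uM PGE2 and 1 mM NAD+ (final), 20 nM enzyme, Tris-HCl pH 8 with Tween 20, after 15 min compound preincubation at room temperature. Fluorescence change, last versus first of five reads.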
* hit, by the source's call; u = inconclusive; x = no result given; ! = not confirmed by another sample; [ ] = remark or other dose. Unless noted, calls follow the shape of the dose curve; as a rule, active = well fitted curve in the direction sought with a large enough effect; inconclusive = small, poorly fitted or top-dose-only effect, or another doubt; inactive = no such curve, though single readings can be large; an effect the other way counts as inactive or inconclusive.

SMILES	HTT ATP protect	ALDH1A1 inh	KDM4E inh	HttQ103 aggreg	CBFb RUNX1 block	HPGD inh
Cc1ccc(SC(C)C(=O)NCc2ccncc2)cc1 (stereo unspecified)	-17%[10 µM]	-3%	-13%	-14%	8%	x
CC(C)Oc1ccc(C(=O)NCc2ccco2)cc1	-19%	-8%	4%	-10%	-1%	18µM*
O=C1c2ccccc2C(=O)N1Cc1nc2ccccc2o1	-1%[10 µM]	4%	-1%	1%	1%	-9%
O=C(NNC(=O)c1sc2ccccc2c1Cl)Nc1ccc(Cl)cc1	21%	8.9µM*	-5%	-14%	2%	-8%
Cc1ccc(-c2csc3nnc(SCC(=O)Nc4nsc(-c5ccccc5)n4)n23)cc1	-34%	8.9µM*	-9%	u	6%	-4%
O=C1NCC(O)=C1C=NCCCO	-15%[10 µM]	8%	6%	-12%	10%	-3%
COc1ccc(CNC(=O)CN(Cc2ccc(Cl)cc2)S(=O)(=O)c2ccccc2)cc1	-34%	2.2µM*	4%	u	7%	3%
c1ccc(-n2nnnc2SCc2cn3ccccc3n2)cc1	-12%	4µM*	-4%	-4%	12%	-7%
CCOC(=O)C1=CN(CC2CCCO2)C=C(C(=O)OCC)C1c1ccccc1C(F)(F)F (stereo unspecified)	-28%	u	u	1%[9.22 µM]	1%	x
Oc1c(I)cc(Cl)c2cccnc12	-235%	25µM*!	14µM*	10µM*	-10%	-9%
O=C(NC(=S)Nc1ccc(-c2ccc(CO)o2)cc1)c1cccs1	18%	20µM*	-2%	-6%	-8%	x
O=C(c1cc2ccccc2c(=O)o1)N1CCCc2ccccc21	-18%	4.5µM*	-1%	0%	-1%	-5%
CN(C)/C=N/c1sc2c(c1C#N)CCCC2	17%	2µM*	-8%	-17%	-5%	x
C=CCNC(=O)C(=O)NCCOc1ccccc1Cl	31%[10 µM]	8%	-1%	22%	4%	-18%
O=C(CSc1nc2ccccc2s1)Nc1cc(S(=O)(=O)N2CCOCC2)ccc1Cl	0%[1.9 µM]	22µM*	-4%	-13%	-1%	-31%
Cn1c(=O)cnc2cnc(Oc3ccccc3)nc21	-3%	u	x	x	x	-8%
CCCCNC(=S)N=Nc1c(O)n(Cc2ccccc2)c2ccccc12	2%[10 µM]	20µM*	15%	u	u	x
O=C1c2cccc3cccc(c23)C(=O)N1Cc1ccccc1	32%[10 µM]	4%	2%	27%[9.22 µM]	6%	x
CN(C)S(=O)(=O)c1ccc(Cl)c(NC(=O)c2ccncc2)c1	-2%[10 µM]	11µM*	-4%	-21%	-6%	-2%
COc1cccc(NC(=O)CSc2nc3c(oc4ccccc43)c(=O)[nH]2)c1	x	-7%	-4%	12%	7%	16µM*
O=C1C=CC(=O)N1CCNc1ncc(C(F)(F)F)cc1Cl	-7%[10 µM]	0.63µM*	-1%	u	1%	x
CCN(CC)S(=O)(=O)c1ccc(N2CCCC2)c(NS(=O)(=O)c2ccccc2)c1	3%[10 µM]	0.35µM*	8%	1%	1%	-13%
O=C(COC(=O)c1ccc2c(c1)S(=O)(=O)N=C1CCCCCN12)NCc1cccs1	-7%[10 µM]	14µM*	0%	13%[9.22 µM]	4%	x
COc1ccc(-n2c(=O)c(C)nc3cnc(Oc4ccccc4)nc32)cc1	-4%	2.5µM*	x	x	x	-8%
CCN1CCN(CC(=O)c2ccc(OC)cc2)CC1	-3%	u	u	-6%	8%	x
SMILES	HTT ATP protect	ALDH1A1 inh	KDM4E inh	HttQ103 aggreg	CBFb RUNX1 block	HPGD inh
CC(C)Oc1ccccc1C1CC(=O)Nc2cc3c(cc21)OCCO3 (stereo unspecified)	-115%	2%	2%	9%	-7%	-11%
Cc1ccc(NC(=S)N2CCC(c3ccccc3)C2)c(Cl)c1 (stereo unspecified)	-149%	-8%	4%	-13%	23%	x
Oc1ccc(/C=N/NC(=S)NCC2CCCO2)cc1 (stereo unspecified)	1%	-4%	-1%	10%	-3%	-7%
COc1ccc(C(=O)N2CCOC2CNC(=O)C(=O)NCc2ccc(Cl)cc2)cc1 (stereo unspecified)	-26%	1%	-1%	-4%	1%	x
COc1ccc(S(=O)(=O)n2nc(OC(=O)C3CCCCC3)cc2N)cc1	-33%	2µM*	2%	u	1%	-12%
Oc1ccccc1/C=N/Nc1nc2ccccc2o1	-75%[10 µM]	x	28µM*	u	-19%	x
CCOC(=O)C(Cc1ccc(OC)c([N+](=O)[O-])c1)NC(=O)CCC(=O)Nc1ccc(OC)cc1 (stereo unspecified)	5%[10 µM]	4.5µM*	-2%	-11%[9.22 µM]	1%	x
CC(NC(=O)c1cc(S(=O)(=O)N(C)C)ccc1N1CCCC1)C1CC2CCC1C2 (stereo unspecified)	-35%	6%	7%	3%	8%	x
COc1cc(C(=O)NCCCNc2nc3cc(C)c(C)cc3cc2C#N)cc(OC)c1OC	-11%	u	u	4%	12%	x
CCOC(=O)c1c(N)ssc1=S	-10%	3.2µM*	-12%	-12%	3%	25µM*
O=C(CC(c1cccs1)S(=O)(=O)c1ccccc1)c1ccc(F)cc1 (stereo unspecified)	-15%[10 µM]	25µM*	-6%	-6%	-5%	-1%
c1ccc(CCNc2nc(-c3ccccn3)cs2)cc1	-4%[10 µM]	32µM*	-7%	34%[9.22 µM]	0%	x
C=CCn1c(SCC(=O)C(C)(C)C)nnc1-c1ccccn1	-18%[0.074 µM]	u	8%	4%	-20%	-21%
CCCC(=O)Nc1ccc(NC(=S)NC(=O)c2cccs2)cc1	-3%[10 µM]	-8%	11%	27%[9.22 µM]	-4%	x
O=C(/C=C/c1ccccc1Cl)NCCc1ccccc1	-25%	-7%	2%	10%	9%	16µM*
C=CCn1c(SCc2nc3sc(C(=O)O)c(C)c3c(=O)[nH]2)nnc1-c1ccc(C(C)(C)C)cc1	1%[10 µM]	20µM*	7%	0%[9.22 µM]	1%	x
CCOC(=O)c1sc(-c2ccccn2)nc1C	-6%[10 µM]	-2%	-21%	-1%	-5%	x
CC(C(=O)OCC(=O)Nc1cccc(S(=O)(=O)N2CCOCC2)c1)N1C(=O)c2ccccc2C1=O (stereo unspecified)	14%	25µM*	1%	-5%	-1%	x
CC(C)Sc1sc(C(=O)O)c(-c2ccc(Cl)cc2)c1C#N	6%[10 µM]	x	2%	1%[9.22 µM]	-1%	x
N#CSCC(=O)c1cccc2ccccc12	-1%[10 µM]	1.6µM*	2%	u	-6%	u
CN1CCN(c2nnc(-c3cccs3)c3ccccc23)CC1	-40%	u	-4%	8%	-9%	x
CN(C)c1nc(NC2CCC(NC(=O)c3ccc(F)c(F)c3)CC2)nc2ccccc12 (stereo unspecified)	x	x	x	x	-4%	x
